# From PubChem
# tim23-1 inh – tim23-1 yeast growth inhibition | S. cerevisiae tim23-1 growth, BacTiter-Glo luminescence, 24 h | inhibition, % at 20 µM | 330,000 tested, 1.3% active | AID 463212;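 active means growth inhibition of the mutant yeast at or above 50%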;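 further: temperature-sensitive mutant grown at 25 °C; plate controls were DMSO-treated mutant yeast for no effect and medium wells lacking yeast for full effect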
# tim10-1 inh – growth inhibitors of tim10-1 mutant yeast; inhibition, % at 20 µM; 330,000 tested, 2.2% active; S. cerevisiae tim10-1 ts strain growth, BacTiter-Glo, 24 h;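 active means inhibition of at least 40%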;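 further: mutant grown at 25 °C; 0% = DMSO wells with yeast and 100% = wells holding no yeast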
# PfHsp90 yeast 2 – inhibits growth of yeast expressing Plasmodium falciparum Hsp90; 310,000 tested, 0.32% active; AID 504621; inhibition, % at 9.4 µM; S. cerevisiae expressing PfHsp90, BacTiter-Glo ATP, 48 h; yeast lacking PDR1 and PDR3 efflux regulators;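 active means every replicate shows inhibition above about 80%, whatever the replicate mean, limit read from the data; inconclusive means mean inhibition reaches the set limit but some replicate falls short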;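 further: 0% = DMSO neutral controls and 100% = 20 µM radicicol positive controls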
# SKKanGAS inh – inhibitors of SKKanGAS S. pyogenes growth in kanamycin (SK-promoter or general growth effect) | BacTiter-Glo, 6 h | 300,000 tested, 1.3% active | AID 1662 | inhibition, % at 7.5 µM;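 active means mean replicate score, as percent of positive control median, at least 50; inconclusive means mean below 50 but one replicate at or above 50; inactive means mean and every replicate below 50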;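 further: strain carries kanamycin resistance gene driven by streptokinase promoter and grows in 40 µg/ml kanamycin; loss of luminescence reflects streptokinase promoter inhibition or plain growth inhibition; 0% = median of DMSO wells and 100% = positive control at its reference dose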
# TIM10 inh – TIM10 yeast growth inhibition | S. cerevisiae TIM10 strain growth, BacTiter-Glo luminescence, 24 h | inhibition, % at 10 µM | 330,000 tested, 1.4% active;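 active means inhibition of 40% or more at the single tested concentration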;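 further: wild-type TIM10 isogenic control strain grown at permissive 25 °C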
# EBI2 antag – antagonists of human EBI2 receptor | EBI2 beta-arrestin recruitment, luminescence, 7a,25-OHC stimulated | inhibition, % at 5 µM | 360,000 tested, 0.81% active; in the data active means inhibition above about 38%;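 further: enzyme fragment complementation signal reports receptor beta-arrestin coupling in cells; 0% = agonist plus DMSO wells and 100% = wells without agonist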
# Target sequence (P32249 whole entry, looked up, the tested form may be a part): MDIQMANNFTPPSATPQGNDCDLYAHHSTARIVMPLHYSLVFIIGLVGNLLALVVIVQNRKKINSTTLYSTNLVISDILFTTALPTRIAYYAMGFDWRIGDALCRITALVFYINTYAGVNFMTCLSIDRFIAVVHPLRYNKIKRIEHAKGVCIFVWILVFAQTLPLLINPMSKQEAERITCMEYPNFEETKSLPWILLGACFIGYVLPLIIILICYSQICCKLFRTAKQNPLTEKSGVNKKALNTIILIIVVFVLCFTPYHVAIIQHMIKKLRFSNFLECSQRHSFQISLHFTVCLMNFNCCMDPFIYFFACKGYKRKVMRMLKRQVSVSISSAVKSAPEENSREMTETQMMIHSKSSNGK
# tim10-1 confirm – confirmation of tim10-1 mutant yeast growth inhibitors | shares compounds with tim10-1 inh | AID 463213 | S. cerevisiae tim10-1 ts strain growth, BacTiter-Glo, 24 h | inhibition, % at 20 µM | 7,400 tested, 56% active;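 active means inhibition of yeast growth at or above a set limit in either of two repeat tests at 20 µM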;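 further: tim10-1 mutant grown at permissive 25 °C to find synthetic lethal compounds; 0% = DMSO yeast wells and 100% = medium wells without yeast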
# Active calls of the source: *; u = inconclusive; x = no result shown. Compounds with a hit are over-represented: about 4.7% of the library has one in this group of screens.
SMILES,tim23-1 inh,tim10-1 inh,PfHsp90 yeast 2,SKKanGAS inh,TIM10 inh,EBI2 antag,tim10-1 confirm
Cc1nn(S(=O)(=O)c2ccc(F)cc2)c(C)c1S(=O)(=O)N1CCCCC1,18.1,4.3,5.0,3.0,0.1,1.3,x
COc1cc2c(cc1NC(=O)CSc1ccccc1)oc1ccccc12,9.7,12.6,5.3,-14.4,13.6,6.6,x
CC(=O)Cc1nsc(NC(=O)c2ccc(-c3cc(Cl)ccc3Cl)o2)n1,31.1,20.4,-20.8,17.7,24.6,-0.8,x
FC(F)(F)c1nc(N2CCCC2)ncc1-c1nnnn1-c1ccc(Cl)cc1,23.1,40.4*,32.1,6.9,17.6,25.1,11.3
C/C(=N\O)c1cc(Cl)cc(Cl)c1O,37.6,48.2*,-46.3,-4.0,37.8,3.1,42.8*
COc1cccc(C(=O)N2CCOCC2)c1OC,4.4,4.7,x,1.0,-21.9,2.1,x
CCOC(=O)c1c(NC(=O)CN(C)C2CCN(C)CC2)sc(C(=O)Nc2ccccc2)c1C,2.6,-39.0,1.6,13.8,5.1,3.2,x
CC(=O)Nc1cccc(NC(=O)c2cccc3cccnc23)c1,9.4,4.1,4.6,1.1,-5.3,2.6,x
COc1cccc(C(=O)/C=C/c2ccc(OCC#N)c(OC)c2)c1,38.4,42.6*,-19.9,-0.3,37.9,15.0,30.6
N/C(=N\OC(=O)CCC1CCCC1)c1ccccc1,46.3,52.4*,7.4,-0.9,34.8,-10.0,44.4*
O=C(CSc1ccccn1)N1CCN(c2cccc(Cl)c2)CC1,17.8,43.2*,14.4,-6.4,14.2,-5.7,17.4
O=C(O)c1cccc(NC(=S)NC(NC(=O)c2cccc([N+](=O)[O-])c2)C(Cl)(Cl)Cl)c1 (centres undefined),9.2,10.0,0.6,7.2,-1.4,5.0,x
O=C(NC1CCN(CCc2c[nH]c3ccccc23)CC1)c1ccccc1,21.4,43.2*,7.5,0.6,12.2,1.2,19.9
C(=N\N1CCOCC1)/c1cn(-c2ccccc2)nc1-c1ccccc1,49.6,48.9*,13.2,-16.5,7.7,0.6,39.8*
CCCOc1ccc(/C=N/Nc2ccccc2[N+](=O)[O-])c(O)c1,3.4,13.0,-27.4,40.8,-5.1,-4.5,x
N/C(=N\OC(=O)/C=C/c1ccc(Br)cc1)c1ccccn1,6.1,11.0,15.9,5.5,11.6,4.9,x
O=C(CSc1nc(=O)n2ccccc2n1)NCc1ccccc1,-14.2,-19.6,x,-3.8,2.5,-16.9,x
CC(=O)Nc1c(Br)cc2c(c1Br)C(=O)c1ccccc1-2,x,x,22.9,x,x,-1.1,x
C/C(=N/NC(=O)c1ccc(Br)o1)c1cccc(NC(=O)c2ccc(C)o2)c1,36.9,44.2*,11.3,-0.2,15.8,-13.7,17.7
O=[N+]([O-])c1ccc(N=Nc2ccc(O)cc2O)cc1,42.1,59.0*,16.9,u,26.5,0.9,44.2*
O=C(O)/C=C/c1ccc([N+](=O)[O-])o1,3.6,-0.6,10.2,-17.9,0.3,8.7,x
Cc1ccc(C(=O)N2CCC3(CC2)Oc2ccc(F)cc2C(=O)C32CC(c3cccnc3)=NO2)s1 (centres undefined),-1.7,42.3*,-13.7,2.4,-8.1,11.7,25.1
Cc1ccnc(NC(=O)C23CC4CC(CC(C4)C2)C3)c1,38.4,48.9*,-13.9,-7.4,21.7,-15.4,33.9*
COc1cccc(C2NC(=O)c3ccccc3O2)c1OC (centres undefined),14.5,20.9,x,-5.6,4.2,-16.1,x
OC(c1ccccc1)c1nc(-c2ccc3c(c2)OCO3)cs1 (centres undefined),x,x,x,x,x,1.6,x
SMILES,tim23-1 inh,tim10-1 inh,PfHsp90 yeast 2,SKKanGAS inh,TIM10 inh,EBI2 antag,tim10-1 confirm
COc1ccc(-n2c(C)cc(C(=O)CSc3nnc(-c4ccoc4C)n3C)c2C)cc1,24.8,40.2*,0.4,-2.0,4.0,7.6,19.2
COc1ccccc1-c1nnc(Sc2nc([N+](=O)[O-])nn2C)o1,44.3,48.0*,x,1.1,35.0,-7.5,41.7*
CC(/C=N/Nc1ncc(C)c(=O)[nH]1)=C\c1ccccc1,6.2,41.2*,-4.1,-5.6,13.7,17.0,20.0
Cc1cccc(/C(N)=N/OC(=O)c2cccnc2)c1,35.4,38.2,-46.6,5.3,37.4,6.2,x
COc1ccc(S(=O)(=O)n2nc(OC(=O)c3ccco3)cc2N)cc1,32.5,41.1*,42.1,5.3,-2.4,-13.3,24.3
c1coc(-c2nc(N=C3N=c4ccccc4=N3)[nH]c2-c2ccco2)c1,x,x,x,x,x,2.2,x
N#C/C(=C\c1ccc(-c2ccc(Br)cc2)o1)C(=O)NCCc1c[nH]c2ccccc12,13.8,40.9*,-36.0,x,37.4,6.8,21.0
CC#CC[N+](C)(C)CCCCCCCC,0.0,-16.1,9.2,-3.3,-1.3,1.7,x
Clc1ccccc1-c1nn2c(-c3ccncc3)nnc2s1,34.8,43.4*,x,-9.1,30.6,-5.3,42.9*
C/C(=N/NC(=O)c1ccc(Br)o1)c1cccc(NC(=O)c2ccc(F)cc2)c1,40.3,49.3*,x,5.1,28.8,3.8,39.5*
Cc1ccc(NC(=O)c2cc(-c3ccccc3)nn2-c2ccccc2)cc1,21.1,44.6*,10.8,21.8,32.5,41.9,31.5*
CCCC(=O)OCC(=O)Nc1ccc([N+](=O)[O-])cc1C#N,10.1,17.3,10.0,1.9,4.2,8.6,x
COC(=O)N1C(=O)[C@@](c2ccccc2)(C2CCCCC2)N1C(=O)OC,-1.1,49.8*,-12.8,-2.2,-1.2,17.6,45.0*
CCCC(=O)N/C(N)=N/c1nc(C)c2cc(C)ccc2n1,19.4,27.7,x,13.7,26.4,3.2,x
Cc1ccc(C(=O)C=Cc2cccc(C)c2)cc1,x,x,x,x,x,24.7,x
COc1ccc(/C(N)=N/OC(=O)CC2CCCCC2)cc1OC,19.4,50.8*,-17.7,-1.7,17.9,-2.1,60.8*
COc1ccc(/C(N)=N/OC(=O)C2CCCCC2)cc1OC,22.3,37.0,-9.1,6.8,16.1,-2.5,x
COc1ccc(C(C)=O)cc1Cn1c(C)c(C(=O)NCC(C)C)sc1=O,x,x,x,x,x,-4.6,x
Cc1cccc(N2C(=O)C(O)=C(C(=O)c3cccs3)C2c2ccccc2)n1 (centres undefined),-6.8,-3.1,0.1,5.1,-2.8,5.1,x
